Paper PMC4336329 (PLoS ONE, 2015)
In all, about 310,000 compounds went through this assay and about 14,000 (4.5%) showed an effect of 50% or more. Effects have a minus sign here. The full list was thinned out, with strong results kept by preference.

These compounds were tested against human ether-à-go-go-related gene (hERG) potassium channel (human, UniProt Q12809) (assay: primary screen, population patch clamp on CHO cells stably expressing hERG; higher = less effect of the substance).
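Further: peak tail current of the secondary pulse compared with the same well before compound.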

Sequence of human ether-à-go-go-related gene (hERG) potassium channel (Q12809 whole entry, looked up): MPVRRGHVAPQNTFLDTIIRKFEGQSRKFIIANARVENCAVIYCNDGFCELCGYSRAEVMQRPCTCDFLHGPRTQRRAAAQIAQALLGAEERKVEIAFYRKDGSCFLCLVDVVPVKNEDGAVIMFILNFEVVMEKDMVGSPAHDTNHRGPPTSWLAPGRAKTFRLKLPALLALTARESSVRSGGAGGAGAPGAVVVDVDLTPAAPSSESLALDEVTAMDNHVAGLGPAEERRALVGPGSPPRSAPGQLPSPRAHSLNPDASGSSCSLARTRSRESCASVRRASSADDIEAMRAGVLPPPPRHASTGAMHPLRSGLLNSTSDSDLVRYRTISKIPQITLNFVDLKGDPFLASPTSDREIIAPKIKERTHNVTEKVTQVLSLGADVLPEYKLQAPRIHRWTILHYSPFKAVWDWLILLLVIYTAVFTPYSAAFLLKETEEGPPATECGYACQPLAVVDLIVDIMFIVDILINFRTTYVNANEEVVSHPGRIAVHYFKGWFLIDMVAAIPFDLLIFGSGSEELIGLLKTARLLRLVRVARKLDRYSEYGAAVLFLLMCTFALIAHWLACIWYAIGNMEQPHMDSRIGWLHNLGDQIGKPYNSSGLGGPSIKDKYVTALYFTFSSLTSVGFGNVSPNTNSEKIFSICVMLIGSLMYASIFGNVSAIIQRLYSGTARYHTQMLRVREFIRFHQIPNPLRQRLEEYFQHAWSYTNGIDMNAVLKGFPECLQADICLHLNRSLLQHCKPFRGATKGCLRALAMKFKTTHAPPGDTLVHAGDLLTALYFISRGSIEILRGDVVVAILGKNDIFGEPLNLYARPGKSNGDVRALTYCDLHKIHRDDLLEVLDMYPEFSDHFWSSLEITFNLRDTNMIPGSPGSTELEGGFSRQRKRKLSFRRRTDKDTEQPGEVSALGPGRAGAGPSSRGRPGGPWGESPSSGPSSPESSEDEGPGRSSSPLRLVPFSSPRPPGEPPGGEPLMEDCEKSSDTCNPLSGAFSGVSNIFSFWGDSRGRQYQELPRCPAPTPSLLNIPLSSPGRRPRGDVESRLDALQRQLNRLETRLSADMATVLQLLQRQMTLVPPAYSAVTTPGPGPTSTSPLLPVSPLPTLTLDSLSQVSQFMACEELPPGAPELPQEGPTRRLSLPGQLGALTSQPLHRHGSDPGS

SMILES	hERG current change (%, negative = inhibition) at 10uM
Cc1noc(C(=O)N2CCN(c3ccccc3)CC2)c1Cl	6.13%
Cc1noc2ncnc(Sc3ccc(Br)cc3)c12	-50.8%
O=C(NCCCn1ccnc1)/C(=C/c1cccnc1)NC(=O)c1ccco1	4.25%
O=C(c1ccsc1)N1CCCC(N2CCN(c3cccc(C(F)(F)F)c3)CC2)C1 (stereo not drawn)	-64.2%
CSc1ccc(-c2nc(CN3CCCCC3c3cccnc3)c(C)o2)cc1 (stereo not drawn)	-19.8%
CCOc1ccc(NC(=O)CN2CCc3ccccc3C2)cc1	-6.01%
O=C(COc1ccccc1)NCC(=O)N1CCCCCC1	7.21%
Nc1c(C(=O)NCCN2CCOCC2)c2nc3ccccc3nc2n1Cc1ccccc1	1.38%
COCc1ccc(C(=O)N2CCCC(N(C)CCc3ccc(OC)c(OC)c3)C2)s1 (stereo not drawn)	-62.4%
CCCCn1c(=O)[nH]c(=O)c2c1nc(COc1ccc(C#N)cc1)n2CCC	-57.2%
CN1CCC(OC(=O)COc2ccc(C(C)(C)C)cc2)CC1.Cl	-28.7%
Cc1cc(C)c(S(=O)(=O)N2CCOC2CNC(=O)C(=O)NCCN(C)C)c(C)c1 (stereo not drawn)	13.1%
CCCCCCn1c(NCC)nc2c1c(=O)[nH]c(=O)n2C	-14.7%
OCc1csc(=Nc2ccccc2)n1-c1ccccc1	0.29%
CC(=O)OC1CC(c2cc(C(C)(C)C)c(O)c(C(C)(C)C)c2)=NO1 (stereo not drawn)	0.755%
O=C1CC(NNc2nc3ccccc3s2)C(=O)N1c1ccc(F)cc1 (stereo not drawn)	3.25%
Cc1ccc(C(=O)NNC(=O)CSc2nnc(-c3ccncc3)n2C)cc1	24.9%
COc1cc(N2CCOCC2)ccc1/C=C1\C(=O)NC(=O)N(Cc2ccc3c(c2)OCO3)C1=O	16.5%
S=C(NCc1ccc2c(c1)OCO2)NC1CCN(Cc2ccccc2)CC1	20.6%
CN(C(=O)c1ccccc1OC1CCN(S(C)(=O)=O)CC1)C1CCOC1 (stereo not drawn)	11.7%
CSc1ccc(C#N)cc1NC(=O)c1ccccc1	-36.5%
COc1ccc(CCN2CCCC(CN(C)Cc3cc(OC)c(OC)c(OC)c3)C2)cc1 (stereo not drawn)	-51.6%

SMILES	hERG current change (%, negative = inhibition) at 10uM
COC(=O)C(C)n1cnc2c(nnn2-c2ccc(C)cc2)c1=O (stereo not drawn)	-10.6%
C=COCCn1c(-c2nonc2N)nc2ccccc21	-3.07%
COc1ccc(C)cc1NC(=O)COC(=O)c1ccc2ccccc2n1	3.24%
CN(C)S(=O)(=O)c1ccc(NC(=O)COC(=O)CC2CC3CCC2C3)cc1 (stereo not drawn)	-9.56%
O=C(COC(=O)C1CCN(S(=O)(=O)c2ccccc2C(F)(F)F)CC1)NCc1ccc(F)cc1	-8.33%
CC(=O)OCC[C@H](NS(=O)(=O)OCC(Cl)(Cl)Cl)c1ccccc1	1.61%
CCCC(=O)Nc1ccc(N2CCCCC2)cc1	-8.42%
COc1ccc(N2CC(C(=O)NCc3nnnn3-c3ccc(C)c(C)c3)CC2=O)cc1 (stereo not drawn)	-19.6%
COc1ccc(-c2noc(C3CCCN(C(=O)c4cccs4)C3)n2)cc1 (stereo not drawn)	-21.1%
C#CCOCCOCCOCCNc1nc(N2CCN(C(=O)[C@H]([C@@H](C)CC)n3cc([C@@H](N)CO)nn3)CC2)nc(N2CCN(C(=O)[C@H]([C@@H](C)CC)n3cc([C@@H](N)CC(C)C)nn3)CC2)n1.Cl	7.34%
Cn1c(=O)[nH]c(=O)c2c1nc(Br)n2CC(O)COc1ccc(Cl)cc1 (stereo not drawn)	-63.6%
CN(C)CCCN(C(=O)CCS(=O)(=O)c1ccccc1)c1nc2cc3c(cc2s1)OCO3.Cl	-60%
Cc1ccc2c(c1)C1CN(C)CCC1N2C(=O)/C=C/c1ccc2c(c1)OCO2 (stereo not drawn)	-62.6%
OCC1(Cc2ccccc2)CCCN(Cc2cn[nH]c2-c2ccccc2)C1 (stereo not drawn)	-16.4%
ClCc1csc(N/N=C/c2cccs2)n1	11.8%
O=C(Nc1ccnn1C1CCN(C2CCCCC2)CC1)c1ccccc1	-25.8%
O=C(c1cccc([N+](=O)[O-])c1)N1CCOCC1	11.7%
CC1CCN(S(=O)(=O)c2ccc3ncn(CC(=O)N(C)C4CCCCC4)c(=O)c3c2)CC1	-22.2%
CCCN1CCN(CCCNC(=O)Cn2nc(-c3ccc(C)cc3)ccc2=O)CC1	-24.6%
C=CCSc1nnc2nc3[nH]c4c(C)cccc4c3nn12	4.32%
O=C(NCCCN1CCOCC1)c1cc(Cl)ccc1OCc1ccccc1	-55.7%
CSCCC(=O)N1CCCC(N2CCN(c3cccc(C(F)(F)F)c3)CC2)C1 (stereo not drawn)	-40.4%

SMILES	hERG current change (%, negative = inhibition) at 10uM
CCN1CCN(CC(=O)Nc2sc3c(c2C#N)CCC3)CC1	-18.1%
C=CCn1c(SCC(=O)Nc2cc(C)nn2-c2ccccc2)nnc1C1CCCCC1	-14.1%
Nc1ncnc2c1ncn2C1O[C@H](CO)[C@@H](O)[C@@H]1O (stereo partly drawn)	-8.74%
COc1ccc(CNCC(O)COc2ccc(C(C)(C)c3ccccc3)cc2)cc1.O=C(O)C(=O)O (stereo not drawn)	-12.3%
CCOc1cc(-c2noc(CCC(=O)NCCc3ccccc3)n2)ccc1OC	1.79%
CCCCOCCCn1c(N)c(C(=O)OCCOC)c2nc3ccccc3nc21	-32.9%
O=C(/C=C/c1ccccc1)N1CCN(C(=O)c2ccco2)CC1	-28.6%
CN(CC(=O)Nc1ccccc1Cl)C(=O)COC(=O)CN1C(=O)NC2(CCCC2)C1=O	9.31%
Cc1ccccc1OCC(O)CN1CCN(CC(O)COc2ccccc2C)C(C)C1.O=C(O)C(=O)O (stereo not drawn)	-70.8%
Nc1nc(Sc2c([N+](=O)[O-])cc(C(F)(F)F)cc2[N+](=O)[O-])n[nH]1	3.04%
COc1ccc(C(=O)Nc2cc(C)c3c(=O)oc4ccccc4c3n2)cc1	7.49%
O=S(=O)(c1cccs1)N1CCC(Cc2ccccc2)CC1	6.58%
N=c1c2c(ncn1CCCO)Oc1ccc3ccccc3c1C2c1ccccc1 (stereo not drawn)	-53.6%
CC(C)C(=O)Nc1cccc(-c2cnc3ccccc3n2)c1	4.12%
O=C(CN1CCN(S(=O)(=O)c2ccc(Br)cc2)CC1)Nc1ccccc1C(=O)c1ccccc1	1.26%
Cc1cc(Br)ccc1NC(=O)c1ccco1	0.934%
N#Cc1nc(-c2ccc(OCc3ccccc3)cc2)oc1N1CCOCC1	10.4%
O=C(CN1CCCC1)Nc1ccc(NC(=O)Nc2ccccc2)cc1	6.42%
Cc1c(C(=O)Nc2ccc3oc(-c4cccnc4)nc3c2)oc2ccccc12	-16.8%
Cc1cc([N+](=O)[O-])nn1CC(=O)Nc1ccc(F)cc1	6.31%
COc1cc2c(c(O)c1OC)-c1c(cc(OC)c(OC)c1OC)C[C@@H](C)[C@@H](C)C2	-78.6%
O=C(CN1CCCCC1)Nc1ccc(NC(=O)c2ccc(Cl)cc2)cc1Cl	13.7%

SMILES	hERG current change (%, negative = inhibition) at 10uM
O=C(Cn1cnc2ccccc21)N/N=C/C(Br)=C/c1ccccc1	5.98%
CCn1c(SCC(=O)Nc2ccc(NC(=O)c3ccco3)cc2)nnc1-c1cccs1	11.9%
COc1ccc(Cl)cc1NC(=O)NCC1CCN(Cc2ccccc2F)CC1	-37.7%
CCCCCn1c(CN2CCN(CCO)CC2)nc2c1c(=O)n(C)c(=O)n2C	-17.9%
Cc1ccc(-c2nn(-c3cccc(F)c3)cc2CNCc2cccnc2)o1	-51.6%
CN(C)CCCN(C(=O)COc1ccc(Cl)cc1)c1nc2cc3c(cc2s1)OCO3.Cl	-59.7%
COc1cc(CNC23CC4CC(CC(C4)C2)C3)ccc1OCc1ccccc1.Cl	-64%
CCn1c(SCC(=O)Nc2ccc(C)cc2)nnc1-c1cnccn1	-31.8%
Cc1ccc(S(=O)(=O)NC(C)(C)CSc2nncn2N)cc1	9.75%
COC(=O)c1c(C)oc2cc(Br)c(OCC(=O)C(C)(C)C)cc12	6.12%
Cc1ccc(CNCC(O)(c2ccc(F)cc2)c2ccc(F)cc2)cc1	-56.4%
CCN(CC)c1ccc(/C=N/NC(=O)Cc2cccs2)cc1	-16.6%
CCOc1ccc(N/C(N)=N/c2nc(C)cc(C)n2)cc1	-46.5%
COCCN1C(=O)c2cc(C(=O)Nc3cccc(F)c3)ccc2C1Nc1cccc(F)c1 (stereo not drawn)	7.71%
N#CC(c1ccc(Cl)cc1)c1ccc2c(C(F)(F)F)cc(C(F)(F)F)nc2n1 (stereo not drawn)	6.7%
COc1cccc2cc(C(=O)C3=C(O)C(=O)N(CCN4CCOCC4)C3c3cccs3)oc12 (stereo not drawn)	13.1%
CC(=O)Nc1cccc(C(=O)Nc2ccc(S(=O)(=O)NC3=NCCCCC3)cc2)c1	17%
O=c1[nH]ncn1-c1cccc(C(F)(F)F)c1	10.8%
CC(C)(Oc1ccc(Cl)cc1)C(=O)N(Cc1ccccc1)c1ccccn1	-7.15%
Br.CCn1c(=N)n(CC(=O)c2ccco2)c2ccccc21	-3.75%
CCCCC1=CC2=CC(=O)C(C)(OC(=O)CC)C(=O)C2=CN1c1ccc(OC)cc1 (stereo not drawn)	-13%
